The nature of assay [1]: inhibitors of TNFa-induced NFkB p65 translocation, primary screen, imaging, HUVEC, MLSMR starter and 10KST1 sets (AID 438;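 active = inhibition above 20% together with a positive visual image hit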;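 note: compound added about 3h40 before a 20 min TNFalpha stimulation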;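 for inhibition: signal is the nuclear over cytoplasmic p65 intensity ratio per well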). The settings on record: HUVEC TNFa-induced p65 nuclear translocation; cell count: measured here: nuclei count (cytotoxicity indicator), at 2.08 µM; inhibition: at 2 µM, stronger effect = higher value, 0% TNFa-plus-vehicle, 100% no-TNFa wells.
Assay [2] is described as follows: inhibitors of mutant huntingtin aggregation, primary screen, imaging, exon1htt(103Q)mCFP cells, high-content imaging (AID 483;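 active = visual image review flags a hit and inhibition of aggregation exceeds 20%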;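 note: compound exposure lasted 3 days before fixation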;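 for nuclei count: percent of the per-plate median nuclei count of sample wells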). The settings on record: exon1htt(103Q)mCFP cell line, aggregate imaging, at 2 µM; inhibition of aggregation: stronger effect = higher value; nuclei count: measured here: cell count, toxicity.
Assay [3] is described as follows: inhibitors of E-selectin induction by TNFa, primary screen, imaging, HUVEC, immunofluorescence, MLSMR starter and 10KST1 sets (AID 487).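 For inhibition: signal is fraction of cell area covered by stained E-selectin grains.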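 For nuclei count: 100% = median nuclei count of all wells on the same plate.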 As to conditions: HUVEC TNFalpha-induced E-selectin immunofluorescence imaging, at 2 µM; inhibition: stronger effect = higher value; nuclei count: measured here: cell number, toxicity.
In assay [4] the target is Voltage-gated potassium channel subunit beta-2 (Rattus norvegicus) (UniProt P62483). Briefly: KvBeta enzyme negative modulators, primary screen, biochemical, NADPH fluorescence (AID 622;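 active = fluorescence slope higher than the sample average by over 3 SD, cut at about -0.22 in these data, passing the limit was not always enough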;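 note: slope of raw intensity against log time taken from 70 to 1610 s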). As to conditions: recombinant KvBeta, 4-cyanobenzaldehyde reduction, at 10 µM, stronger effect = higher value.
Assay [5] has the same target. Briefly: KvBeta positive modulators, primary screen, biochemical, NADPH fluorescence (AID 623;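 active = NADPH fluorescence slope more negative than the mean of all samples by about 3 SD, 99.7% confidence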;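 note: fluorescence intensity change per second fitted from 20 to 320 s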). As to conditions: Recombinant KvBeta, NADPH fluorescence decrease slope, 10 min; at 10 µM; stronger effect = lower value.
In assay [6] the target is Alpha-2C adrenergic receptor (Homo sapiens) (UniProt P18825). The assay is described as follows: modulators of alpha2C/GIRK thallium flux, primary screen, cell-based, HEK293 alpha2C/GIRK1/2 (AID 624;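 active = fluorescence slope after compound addition differing from the mean of all screened samples at 99.7% confidence, in either direction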;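 note: slope of fluorescence ratio to pre-addition baseline per second over 15 to 24 s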). The settings on record: thallium flux BTC fluorescence, at 10 µM, actives lie on both sides.
Assay [7] can be described thus: inhibitors of Sendai virus-induced IRF3 signaling, primary screen, TLR/RLR signaling modifier project, cell-based, Sendai virus stimulus, luciferase, 10K MLSCN set (AID 602276;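 active = inhibition at or above 50% at 10 µM; inactive = inhibition below 50%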;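 note: firefly luciferase from ISG56 promoter only with Renilla not read in this screen; 0% = Sendai virus plus DMSO and 100% = medium plus DMSO without virus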). The settings on record: HEK293 RL24 IRF3 luciferase reporter, at 10 µM, stronger effect = higher value. (In general: A reporter such as luciferase makes a cellular process visible.)
The nature of assay [8]: inhibitors of poly I:C-induced TLR3 signaling, primary screen, cell-based, poly I:C stimulus, luciferase, 10K MLSCN set (AID 602277;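 active = inhibition of the reporter signal at or above 50%; inactive = inhibition below 50%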). The settings on record: HEK293-TLR3 RL24 IRF3 luciferase reporter, at 10 µM, stronger effect = higher value.

Calls of active or inactive are those of the source.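 Rule for the calls, unless noted: active = visually confirmed hit in the image check and inhibition above 20%; inconclusive = visually confirmed hit but inhibition not above 20%; inactive = no visual hit in the image check.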

As usually defined, the inhibition is the change of the read-out against control, counted positive when it falls.

Voltage-gated potassium channel subunit beta-2 (Rattus norvegicus), sequence (P62483 whole entry, looked up): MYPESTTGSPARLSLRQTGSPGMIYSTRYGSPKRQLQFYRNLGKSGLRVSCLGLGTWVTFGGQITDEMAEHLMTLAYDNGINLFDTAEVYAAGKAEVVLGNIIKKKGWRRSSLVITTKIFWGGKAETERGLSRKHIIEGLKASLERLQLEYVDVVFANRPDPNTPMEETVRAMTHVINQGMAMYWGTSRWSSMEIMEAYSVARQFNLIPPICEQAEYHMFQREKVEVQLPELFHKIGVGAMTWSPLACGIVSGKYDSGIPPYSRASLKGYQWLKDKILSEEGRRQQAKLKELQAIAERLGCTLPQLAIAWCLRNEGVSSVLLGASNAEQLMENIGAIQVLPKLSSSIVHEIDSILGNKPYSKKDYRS
Alpha-2C adrenergic receptor (Homo sapiens), sequence (P18825 whole entry, looked up): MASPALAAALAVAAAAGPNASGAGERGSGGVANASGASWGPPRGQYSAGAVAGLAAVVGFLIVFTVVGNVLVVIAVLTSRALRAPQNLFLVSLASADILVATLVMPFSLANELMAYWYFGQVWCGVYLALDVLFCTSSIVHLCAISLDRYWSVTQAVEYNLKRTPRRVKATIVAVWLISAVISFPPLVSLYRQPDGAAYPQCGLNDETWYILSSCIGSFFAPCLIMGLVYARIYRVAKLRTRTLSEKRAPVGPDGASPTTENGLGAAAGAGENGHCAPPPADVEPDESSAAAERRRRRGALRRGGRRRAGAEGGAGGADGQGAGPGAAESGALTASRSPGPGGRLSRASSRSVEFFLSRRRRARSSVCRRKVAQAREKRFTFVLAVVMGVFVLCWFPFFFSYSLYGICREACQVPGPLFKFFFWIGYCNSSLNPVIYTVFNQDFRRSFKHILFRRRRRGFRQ

Regarding `O=C(NCc1ccc(F)cc1)c1cc2ccccn2n1`, the cell count in assay [1] was found to be 589. The inhibition in assay [1] was 4.4% (inactive); in assay [3], -1% (inactive); in assay [7], 1.23% (inactive); in assay [8], -17.7% (inactive). Moreover, the inhibition of aggregation in assay [2] is 6% (inactive). For the same molecule, the nuclei count stood at 97% in assay [2] and 107% in assay [3]. In assay [4], the fluorescence slope was -0.601 (inactive). In assay [5], the NADPH fluorescence slope is -3.6e-05 (inactive). Moreover, the slope in assay [6] was 0.00683 (inactive).

`CCOC(=O)c1ccc(NC(=O)CSC2=NC(=O)C(CC)C(=O)N2)cc1` (centres undefined): the cell count in assay [1] was determined as 534. In addition, the inhibition in assay [1] is -20.1% (inactive); in assay [3], -104% (inactive); in assay [7], -3.93% (inactive); in assay [8], -17% (inactive). Moreover, in assay [2], the inhibition of aggregation was -43.6% (inactive). The nuclei count worked out at 83.8% in assay [2] and 102% in assay [3]. In assay [4], the fluorescence slope was -0.569 (inactive). Moreover, the NADPH fluorescence slope in assay [5] was 2.6e-05 (inactive). Further, in assay [6], the slope was 0.00682 (inactive).

For `COc1cc(/C=N/n2cnnc2)ccc1OCC(=O)N1CCOCC1`, the cell count in assay [1] came out at 378. Further, the inhibition is -0.8% (inactive) in assay [1], -4.3% (inactive) in assay [3], 5.73% (inactive) in assay [7] and 19.7% (inactive) in assay [8]. The inhibition of aggregation in assay [2] is -5.1% (inactive). Further, the nuclei count in assay [2] is 125%; in assay [3], 112%. The fluorescence slope in assay [4] is -0.245 (inactive). Besides, the NADPH fluorescence slope in assay [5] was 7.4e-07 (inactive). Besides, the slope in assay [6] is 0.00585 (inactive).

Regarding `CCOc1ccc2[nH]c(=O)c(CN(Cc3nnnn3CCc3ccccc3)CC3CCCO3)cc2c1` (centres undefined), the cell count in assay [1] was determined as 742. The inhibition was -1.7% (inactive) in assay [1], 17.7% (inactive) in assay [3], 3.9% (inactive) in assay [7] and 16.9% (inactive) in assay [8]. Moreover, the inhibition of aggregation in assay [2] was -4.9% (inactive). In addition, the nuclei count in assay [2] stood at 113%; in assay [3], 107%. In addition, the fluorescence slope in assay [4] was -0.476 (inactive). For the same molecule, the NADPH fluorescence slope in assay [5] is -0.000196 (inactive). The slope in assay [6] was 0.00465 (inactive).

With `CCOC(=O)CN1C(=O)C(=O)c2cccc(C)c21`, the cell count in assay [1] was 651. The inhibition in assay [1] is -4.4% (inactive); in assay [3], -62.9% (inactive); in assay [7] it was 15.4% (inactive); in assay [8], 34.9% (inactive). Further, the inhibition of aggregation in assay [2] is -8.1% (inactive). For the same molecule, the nuclei count in assay [2] and in assay [3] was 119% each time. Also, the fluorescence slope in assay [4] is -0.601 (inactive). Besides, the NADPH fluorescence slope in assay [5] is -4.5e-05 (inactive). Also, in assay [6], the slope was 0.00699 (inactive).

Take `CCOc1ccc(-c2nnn(CC(=O)N3CCN(c4ccc(F)cc4)CC3)n2)cc1OCC`: the cell count in assay [1] came out at 583. Also, the inhibition in assay [1] is -9.5% (inactive); in assay [3], 25% (inactive); in assay [7], 16.8% (inactive); in assay [8], 14% (inactive). Also, the inhibition of aggregation in assay [2] was -17.1% (inactive). In addition, the results for the nuclei count in assay [2] and in assay [3] were 119% and 101%, respectively. Also, in assay [4], the fluorescence slope is -0.642 (inactive). For the same molecule, the NADPH fluorescence slope in assay [5] is -1.5e-05 (inactive). In addition, in assay [6], the slope was 0.00403 (inactive).

In the case of `Cc1cc(C)cc(OCC(=O)NC2=NCCS2)c1`, the cell count in assay [1] came to 311. Besides, the inhibition in assay [1] is -11.8% (inactive); in assay [3], -76% (inactive); in assay [7] it was -3.94% (inactive); in assay [8], -24% (inactive). In assay [2], the inhibition of aggregation is 2.3% (inactive). For the same molecule, the figures for the nuclei count in assay [2] and in assay [3] were 165% and 115%, respectively. Also, the fluorescence slope in assay [4] was -0.573 (inactive). Further, the NADPH fluorescence slope in assay [5] was 1.2e-05 (inactive). In addition, in assay [6], the slope is 0.00659 (inactive).

`COc1ccc(NC(=O)CN2CCN(CC(=O)Nc3cc(OC)cc(OC)c3)CC2)cc1`: in assay [1], the cell count is 306. In addition, the inhibition was -3.6% (inactive) in assay [1], 4.7% (inactive) in assay [3], 13.3% (inactive) in assay [7] and 32.4% (inactive) in assay [8]. Also, in assay [2], the inhibition of aggregation is 8% (inactive). In addition, the values for the nuclei count in assay [2] and in assay [3] were 89.1% and 84.6%, respectively. The fluorescence slope in assay [4] is -0.442 (inactive). The NADPH fluorescence slope in assay [5] was -0.000127 (inactive). In addition, the slope in assay [6] was 0.00643 (inactive).

Turning to `CC1=C(C(=O)NC2CCCC(C)C2C)C2(CCCCC2)OC1=O` (centres undefined), in assay [1], the cell count was found to be 515. For the same molecule, the inhibition is 3.3% (inactive) in assay [1], -37.4% (inactive) in assay [3], -0.153% (inactive) in assay [7] and 17.7% (inactive) in assay [8]. Besides, the inhibition of aggregation in assay [2] was 18.1% (inactive). Besides, the nuclei count in assay [2] stood at 64.9%; in assay [3] it was 114%. Moreover, the fluorescence slope in assay [4] was -0.598 (inactive). Besides, the NADPH fluorescence slope in assay [5] was -6.8e-07 (inactive). In addition, in assay [6], the slope was 0.00687 (inactive).

As to `O=C(C1CCCO1)N1CCN(Cc2nc3ccccc3c(=O)[nH]2)CC1` (centres undefined), the cell count in assay [1] came to 583. In addition, the inhibition is 6.8% (inactive) in assay [1], -6.3% (inactive) in assay [3], 0.729% (inactive) in assay [7] and 31% (inactive) in assay [8]. Further, the inhibition of aggregation in assay [2] is 14% (inactive). For the same molecule, the figures for the nuclei count in assay [2] and in assay [3] were 125% and 104%, respectively. The fluorescence slope in assay [4] was -0.421 (inactive). For the same molecule, in assay [5], the NADPH fluorescence slope was 2.2e-05 (inactive). For the same molecule, the slope in assay [6] is 0.00673 (inactive).

On to `COc1cc2c(cc1OC)C(c1cccnc1)CC(=O)N2` (centres undefined), for which the cell count in assay [1] was determined as 481. Besides, the inhibition in assay [1] is -7.4% (inactive); in assay [3] it was -30.8% (inactive); in assay [7], 9.14% (inactive); in assay [8], 14.4% (inactive). Moreover, the inhibition of aggregation in assay [2] was -12.3% (inactive). Further, the nuclei count in assay [2] came out at 71.7%; in assay [3], 117%. The fluorescence slope in assay [4] was -0.513 (inactive). In addition, the NADPH fluorescence slope in assay [5] is -2.9e-05 (inactive). Also, in assay [6], the slope was 0.00629 (inactive).

With `CSCCC(NC(=O)c1ccco1)C(=O)OC(C)C(=O)NC(=O)NC1CCCCC1` (centres undefined), the cell count in assay [1] amounted to 538. The inhibition in assay [1] is -6.1% (inactive); in assay [3], -79.7% (inactive); in assay [7], 13.1% (inactive); in assay [8], 20.3% (inactive). The inhibition of aggregation in assay [2] was 7.6% (inactive). The nuclei count in assay [2] stood at 88%; in assay [3], 100%. The fluorescence slope in assay [4] is -0.485 (inactive). For the same molecule, the NADPH fluorescence slope in assay [5] was 1e-05 (inactive). Besides, the slope in assay [6] is 0.00394 (inactive).

As for `CCn1nnc(NC(=O)c2ccc(-c3ccc(Cl)cc3)o2)n1`, the cell count in assay [1] stood at 391. In addition, the inhibition was -6.7% (inactive) in assay [1], -101% (inactive) in assay [3], -111% (inactive) in assay [7] and -103% (inactive) in assay [8]. The inhibition of aggregation in assay [2] is -20% (inactive). For the same molecule, the values for the nuclei count in assay [2] and in assay [3] were 129% and 208%, respectively. In addition, in assay [4], the fluorescence slope was -0.488 (inactive). The NADPH fluorescence slope in assay [5] was -7.1e-05 (inactive). Also, in assay [6], the slope was 0.00611 (inactive).

On to `CC1CCCC(C)N1C(=O)CSc1nnc(-c2cccs2)o1` (centres undefined), for which the cell count in assay [1] amounted to 400. The inhibition in assay [1] was -14% (inactive); in assay [3], -9.9% (inactive); in assay [7], -27.4% (inactive); in assay [8], -68% (inactive). For the same molecule, the inhibition of aggregation in assay [2] was -29.6% (inactive). For the same molecule, the nuclei count in assay [2] is 114%; in assay [3] it was 101%. For the same molecule, the fluorescence slope in assay [4] was -0.382 (inactive). The NADPH fluorescence slope in assay [5] was -5.4e-05 (inactive). Further, in assay [6], the slope was 0.0042 (inactive).
